TRHR ag: qHTS for Small Molecule Agonists and Allosteric Enhancers of Human TRH Receptor: Primary Screen for Agonists. Thyrotropin-releasing hormone receptor (Homo sapiens), P34981. TRHR cells, calcium flux fluo-8, FDSS agonist mode. activation, % at 2 µM. hit rate 0.18% among 360,000
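Read-out: compound-evoked intracellular calcium rise in TRHR cells, fluo-8 dye, kinetic FDSS fluorescence at 1 s/cycle following a 10-cycle baseline. Cells cultured overnight before dye loading (30 min–1.5 h, RT).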
D1 potentiator: Potentiators of Human D1 Dopamine Receptor: qHTS; D(1A) dopamine receptor (Homo sapiens), P21728; HEK293 TREx D1 cells, calcium flux, dopamine EC20 potentiation; potentiation, % at 10 µM; hit rate 0.036% among 360,000; in the data active means potentiation above about 30%
Target sequence (P21728 whole entry, looked up): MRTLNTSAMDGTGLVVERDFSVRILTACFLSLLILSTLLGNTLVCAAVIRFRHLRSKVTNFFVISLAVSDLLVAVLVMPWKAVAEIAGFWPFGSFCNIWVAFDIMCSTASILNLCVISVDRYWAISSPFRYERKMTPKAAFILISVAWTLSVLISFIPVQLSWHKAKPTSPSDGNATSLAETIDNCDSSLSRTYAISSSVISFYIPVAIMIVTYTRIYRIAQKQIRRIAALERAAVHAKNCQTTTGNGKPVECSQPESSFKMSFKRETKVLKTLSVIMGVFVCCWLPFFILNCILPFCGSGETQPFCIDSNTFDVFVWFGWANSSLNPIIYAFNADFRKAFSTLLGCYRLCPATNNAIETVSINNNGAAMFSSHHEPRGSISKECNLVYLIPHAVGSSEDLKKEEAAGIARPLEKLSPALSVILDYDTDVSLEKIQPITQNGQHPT
D1 antagonist: Antagonist of Human D 1 Dopamine Receptor: qHTS | HEK293 TREx D1 cells, calcium flux, dopamine EC80; hits give low values | activity change, negative = inhibition, % at 10 µM | hit rate 3.2% among 360,000 | AID 504652, 2011; in the data active means activity change below about -30%
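Antagonism measured as reduced calcium response to an EC80 dopamine addition following 180 s compound pre-read; cells were inducible HEK293 Trex D1 plated overnight at 30 C, read kinetically at 1 cycle/sec.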
TRHR enhancer: qHTS for Small Molecule Agonists and Allosteric Enhancers of Human TRH Receptor: Primary Screen for Enhancers; Thyrotropin-releasing hormone receptor (Homo sapiens), P34981; TRHR cells, fluo-8 calcium fluorescence, EC20 TRH enhancement; enhancement, % at 2 µM; hit rate 0.66% among 360,000; AID 493056, 2011; in the data active means enhancement above about 30%
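TRHR-expressing cells loaded with fluo-8 calcium dye were read kinetically (ex 480/em 530) during compound addition, then stimulated with an EC20 of TRH (10 nM final). Enhancement of the Gq-mediated intracellular calcium response was scored.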
D1 agonist: Allosteric Agonists of the Human D1 Dopamine Receptor: qHTS; HEK293 T-REx D1 cells, calcium flux, agonist mode; activation, % at 2 µM; hit rate 1% among 360,000; AID 504660, 2011
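Tetracycline-induced HEK293 TREx D1 cells, force-coupled to calcium signalling, were dye-loaded with a no-wash calcium kit. Compound was pin-added after a 10 s baseline. Fluorescence was read kinetically at 1 cycle/s for 180 s, with calcium rises flagged as agonism.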
GRP78 ERSR act: qHTS for Inducers of the Endoplasmic Reticulum Stress Response (ERSR) in Human Glioma: qHTS; hit rate 0.02% among 420,000; U87-MG GRP78 promoter luciferase reporter, 16 h; Potency, µM, actives largely listed as activators; AID 602332, 2012; active means well fitted activation curve with a large enough effect; inconclusive means small, poorly fitted or top-dose-only effect; inactive means no such curve, though single readings can be large or run the other way; further: series mostly up to about 76 µM; nearly all actives have a fitted effect of over 35% in size
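Stably transfected U87-MG glioma cells carrying a GRP78-based luciferase sensor; 16 h compound incubation. Luminescence end-point read 10 min after Bright-Glo addition at room temperature.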
Of the large screens only hits and unclear results are named; the others gave an inactive call. An excerpt weighted towards active compounds, which were near 4% of everything screened. Unless noted, no stated cut-off is given here; in the data, active means activation above about 30%; inactive means the rest.

O=S(=O)(O)C(F)(F)C(F)(F)C(F)(F)C(F)(F)C(F)(F)C(F)(F)C(F)(F)C(F)(F)F	none (no result: TRHR ag, D1 potentiator, D1 antagonist, TRHR enhancer, D1 agonist)
Cc1ccc(S(=O)(=O)N(c2cc(Cl)c(O)c(Cl)c2)P(=O)(OC(C)C)OC(C)C)cc1	D1 antagonist -33
Cc1cc(C)n(-c2ccc(NN=C(C#N)C#N)cc2)n1	D1 antagonist -31, D1 agonist 41
CCC(=O)OC1[C@@H](N2CCCCC2)C[C@H]2[C@@H]3CC[C@H]4C[C@H](OC(C)=O)[C@@H](N5CCCCC5)C[C@]4(C)[C@H]3CC[C@]12C (stereo not given in full)	none (no result: TRHR ag, D1 potentiator, D1 antagonist, TRHR enhancer, D1 agonist)
CCOC(=O)C(O)(c1ccc(NC(=S)NC(=O)c2ccc(Cl)cc2Cl)c(C)c1)C(F)(F)F (stereo not given)	D1 antagonist -35, D1 agonist 54
CCOc1cc(CNC(C)C(O)c2ccccc2)cc(Cl)c1OCC (stereo not given)	D1 agonist 39
NC(=O)c1cc([N+](=O)[O-])cc([N+](=O)[O-])c1	none (no result: TRHR ag, D1 potentiator, D1 antagonist, TRHR enhancer, D1 agonist)
CC(C)c1ccc(NC(=O)CN2C(=O)CN=C(c3ccccc3)c3ccccc32)cc1	none
Cc1ccc(S(=O)(=O)Nc2cc(C(=O)N3CCC4(CC3)OCCO4)ccc2N2CCCCC2)cc1	none
CC(C)(C)c1cc([N+](=O)[O-])cc(C(C)(C)C)c1O	D1 antagonist -36, D1 agonist 34
C[C@@H]1C(=O)O[C@@H]2CC34[C@H]5C[C@@H](C(C)(C)C)C36[C@H](OC(=O)[C@@H]6O)OC4(C(=O)O5)[C@@]12O (stereo not given in full)	D1 antagonist -38
C[C@@H]1C(=O)O[C@H]2CC34[C@H]5C[C@@H](C(C)(C)C)[C@]36[C@@H](OC(=O)[C@@H]6O)O[C@@]4(C(=O)O5)[C@]21O (stereo not given in full)	GRP78 ERSR act inconclusive
COC(=O)C(O)(c1ccc(NC(=S)NC(=O)c2ccc(Cl)cc2Cl)c(C)c1)C(F)(F)F (stereo not given)	D1 antagonist -52, D1 agonist 46
CN1Cc2ccccc2[C@@H]2c3cccc4[nH]cc(c34)C[C@H]21	none (no result: TRHR ag, D1 potentiator, D1 antagonist, TRHR enhancer, D1 agonist)
N#CC1=C(N)Oc2c(c(=O)sc3ccccc23)C1c1cccnc1 (stereo not given)	TRHR enhancer 35
CC1=C[C@@H]2c3cccc4[nH]cc(c34)C[C@H]2N(C)C1	D1 antagonist -37, D1 agonist 31
N#CC(C#N)=NNc1ccc(-n2ccc(C(F)(F)F)n2)cc1	D1 antagonist -36, D1 agonist 33
CCN1/C(=C\C=C\C2=[N+](CC)c3ccccc3C2(C)C)C(C)(C)c2ccccc21	TRHR ag 124, D1 agonist 204
CN(CCc1ccccc1)Cc1c[nH]c2ccccc12	D1 antagonist -66
N#CC1=C(N)Oc2c(c(=O)oc3ccccc23)C1c1ccncc1 (stereo not given)	none
C=C[C@@H]1CN2CC[C@H]1C[C@H]2[C@H](O)c1ccnc2ccccc12	none (no result: TRHR ag, D1 potentiator, D1 antagonist, TRHR enhancer, D1 agonist)
CCOC(=O)C(NC(=O)CC)(Nc1ccc(C(O)(C(=O)OCC)C(F)(F)F)cc1C)C(F)(F)F (stereo not given)	none
NCCc1ccc(S(N)(=O)=O)cc1	TRHR enhancer 40
Cc1ccc(S(=O)(=O)NCC2CCC(C(=O)N3CCC4(CC3)OCCO4)CC2)cc1 (stereo not given)	D1 antagonist -55
CC(C)OC(=O)C(O)(c1ccc(Cl)cc1)c1ccc(Cl)cc1	none (no result: TRHR ag, D1 potentiator, D1 antagonist, TRHR enhancer, D1 agonist)
O=C1[O][Sb-]23[O]C(=O)C([O]2)C2[O][Sb-]4([O]C(=O)C([O]4)C1[O]3)[O]C2=O	none (no result: TRHR ag, D1 potentiator, D1 antagonist, TRHR enhancer, D1 agonist)
CN(N=O)c1ccc(O)c(O)c1	none (no result: TRHR ag, D1 potentiator, D1 antagonist, TRHR enhancer, D1 agonist)

Screening results from PubChem BioAssay.
